{
  "source": "PubChem BioAssay (Tox21)",
  "note": "Records with an inconclusive call do not appear. Activity calls are given as the source filed them. Calls come from the whole dose curve; as a rule, active = well fitted cell-killing curve with a large enough effect in the repeat runs; inconclusive = weak or mixed curves, or effect the other way; inactive = no such curve, though single readings can be large or run the other way. % is set by controls: 0 for no effect and ±100 for the full control effect.",
  "data": [
    {"assay": "qHTS assay to identify small molecule agonists of the RXR signaling pathway - cell viability counter screen (AID 1159529);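 note: HEK 293T cells carrying an RXR-alpha UAS beta-lactamase reporter; nearly all actives have a fitted effect of over 50% in size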", "details": "RXR-alpha-bla HEK293T viability, CellTiter-Glo, 16 h; series mostly up to 76.8 µM; activity change, negative = cytotoxicity: at the top concentration", "procedure,_shortened": "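RXR-alpha-UAS-bla HEK 293T cells in medium with 2% charcoal-stripped FBS were preincubated 5 hr, then exposed to compounds for 16 hr at 37 C. Viability was read as CellTiter-Glo luminescence after 30 min at room temperature.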", "values": [
      {"compound": "CCOc1ccc2[nH]cc(C(=O)NCc3ccccc3)c(=O)c2n1", "activity change, negative = cytotoxicity": "19.2% (inactive)"},
      {"compound": "C=Cc1c(C)c2cc3[nH]c(cc4nc(cc5nc(cc1[nH]2)C(C)=C5CCC(=O)O)C(CCC(=O)O)=C4C)c(C)c3C=C", "activity change, negative = cytotoxicity": "0.0528% [at 35.3 µM] (inactive)"},
      {"compound": "CCCCCOC(=O)COc1cc(N2C(=O)C3=C(CCCC3)C2=O)c(F)cc1Cl", "activity change, negative = cytotoxicity": "-15.1% (inactive)"},
      {"compound": "CCN(CCO)CCCC(C)Nc1ccnc2cc(Cl)ccc12", "note": "(stereo not drawn)", "activity change, negative = cytotoxicity": "-6.26% [at 6.97 µM] (inactive)"},
      {"compound": "CCc1nn(C2CCCCC2)c2cc(C3(C#N)CCC(C(=O)O)CC3)ccc12", "note": "(stereo not drawn)", "activity change, negative = cytotoxicity": "9.96% (inactive)"},
      {"compound": "NC(N)=N/N=C/c1c(Cl)cccc1Cl", "activity change, negative = cytotoxicity": "-6.44% [at 35.3 µM] (inactive)"},
      {"compound": "CC(C(=O)O)c1ccc(-c2ccccc2)c(F)c1", "note": "(stereo not drawn)", "activity change, negative = cytotoxicity": "-3.43% (inactive)"},
      {"compound": "O=C(c1ccccc1)c1ccc2n1CCC2C(=O)O", "note": "(stereo not drawn)", "activity change, negative = cytotoxicity": "4.5% [at 35.3 µM] (inactive)"},
      {"compound": "N[C@H]1C(O)O[C@H](CO)[C@H](O)[C@@H]1O", "note": "(stereo partly drawn)", "activity change, negative = cytotoxicity": "19.9% (inactive)"},
      {"compound": "CCN1CCC[C@H]1CNC(=O)c1c(OC)ccc(Br)c1OC", "activity change, negative = cytotoxicity": "9.75% [at 35.3 µM] (inactive)"},
      {"compound": "O=C(O)c1cccc(N(Cc2cccnc2)c2ccc(OC(F)F)c(OC(F)F)c2)c1", "activity change, negative = cytotoxicity": "-5.69% (inactive)"},
      {"compound": "O=C(c1ccc(O)cc1)c1ccc(O)cc1", "activity change, negative = cytotoxicity": "24.8% (inactive)"},
      {"compound": "OCC1CC2CC1C1CCC(CO)C21", "note": "(stereo not drawn)", "activity change, negative = cytotoxicity": "-18.4% (inactive)"},
      {"compound": "CCCCCCCCC(CO)CCCCCC", "note": "(stereo not drawn)", "activity change, negative = cytotoxicity": "2.84% (inactive)"},
      {"compound": "CC1=CC(=O)/C(=C(/C)O)C(=O)O1", "activity change, negative = cytotoxicity": "21.9% (inactive)"},
      {"compound": "CCCOc1ccc2nc(NC(=O)OC)[nH]c2c1", "activity change, negative = cytotoxicity": "10.5% [at 35.3 µM] (inactive)"},
      {"compound": "O=C1CCCCCO1", "activity change, negative = cytotoxicity": "4.91% (inactive)"},
      {"compound": "Oc1ccc2c(c1)OCO2", "activity change, negative = cytotoxicity": "10.2% (inactive)"}
    ]}
  ]
}
